# VACV mCherry inh – qHTS for Stage-Specific Inhibitors of Vaccinia Orthopoxvirus: mCherry Reporter Primary qHTS. Vaccinia virus mCherry reporter infection, fluorescence. hit rate 0.63% among 310,000. Potency, µM (highest dose often 36.5 µM), for inactives: at the top dose activity change, negative = inhibition, actives largely listed as inhibitors; calls by dose curve; tested in A549 cells; note: potency is the fitted concentration of half-maximal effect; nearly all actives have a fitted effect of over 35% in size
# Giardia FBPA inh – qHTS Assay for Inhibitors of Fructose-1,6-bisphosphate Aldolase from Giardia Lamblia; hit rate 0.71% among 290,000; purified Giardia FBPA; A8B2U2; Potency, µM (top dose mostly 59.6 µM), for inactives: at the top dose activity, negative = inhibition, actives largely listed as inhibitors; note: potency is the fitted concentration of half-maximal effect; nearly all actives have a fitted effect of over 55% in size
# Target sequence (A8B2U2 whole entry, looked up): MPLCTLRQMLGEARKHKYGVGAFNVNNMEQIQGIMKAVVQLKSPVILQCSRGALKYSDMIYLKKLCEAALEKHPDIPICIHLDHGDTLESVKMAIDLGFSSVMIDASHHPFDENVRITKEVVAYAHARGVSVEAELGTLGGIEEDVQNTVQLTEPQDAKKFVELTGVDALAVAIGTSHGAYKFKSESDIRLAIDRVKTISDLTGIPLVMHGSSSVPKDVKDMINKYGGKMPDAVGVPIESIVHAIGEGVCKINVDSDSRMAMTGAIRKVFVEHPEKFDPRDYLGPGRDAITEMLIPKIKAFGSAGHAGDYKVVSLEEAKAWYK
#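 Giardia FBPA (40 nM reagent) was preincubated 10 min at RT with compound (up to 57.5 uM final), then substrate plus GAPDH/TPI/NAD/arsenate coupling system with diaphorase/resazurin was added; resorufin fluorescence (525/598 nm) was read after 20 min.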
# VACV Venus inh – qHTS for Stage-Specific Inhibitors of Vaccinia Orthopoxvirus: Venus Reporter Primary qHTS; Vaccinia virus Venus reporter expression, fluorescence; Potency, µM (top dose mostly 36.5 µM), inactives show top-dose activity change, negative = inhibition, hits mostly inhibitors; hit rate 0.46% among 330,000; AID 720580, 2013; calls by dose curve; tested in A549 cells; note: potency is the fitted concentration of half-maximal effect; nearly all actives have a fitted effect of over 30% in size
# FMDV antiviral – High Throughput Screening for Foot and Mouth Disease Virus Antivirals | FMDV antiviral cell-based qHTS | Potency, µM (top dose mostly 57.9 µM), inactives show at the highest dose activity change, negative = inhibition, most hits filed as inhibitors | hit rate 1.2% among 410,000; calls by dose curve; tested in HEK293T cells; note: read-out not given here; potency is the fitted concentration of half-maximal effect; nearly all actives have a fitted effect of over 45% in size
# HCMV inh – qHTS Assay for inhibitors of the human cytomegalovirus (HCMV); HFF cells, HCMV-luciferase reporter, 72 h; hits give low values; activity change, negative = inhibition, % at 57.5 µM; hit rate 4.5% among 410,000; AID 1259415, 2018; in the data active = activity change below about -60%; inconclusive = no clear call, values can overlap the other calls; inactive = above about -39%
#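 Inhibition of viral replication was scored as loss of reporter luminescence in HFFs infected with HCMV-luciferase (MOI 1 PFU/cell) for 72 h; compounds tested at 2 doses, normalized to buffer and Salinomycin controls.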
# HCV inh – qHTS Assay for Inhibitors of Hepatitis C Virus (HCV); Huh7.5.1 HCVcc-Cre infection, luciferase reporter, 44 h; Potency, µM (series often up to 41.8 µM), for the others: top-dose activity change, negative = inhibition, most hits filed as inhibitors; hit rate 3.4% among 340,000; note: potency is the fitted concentration of half-maximal effect
#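 Whole-lifecycle infectious HCVcc-Cre system; cells 1,000/well, compound then virus (~0.5 moi) added 4 h after plating, 44 h culture. Luciferase read 15 sec following 15 min substrate incubation, room temp.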
# Numbers without * were called inactive; i = inactive; ? = inconclusive; . = no result given; + = active, no number; ! = repeats disagree; [ ] = dose if it differs, or a comment. Hits are enriched below; roughly 7.5% of the tested compounds scored in any of these assays. Unless noted, calls come from the whole dose curve; as a rule, active = well fitted curve in the direction sought with a large enough effect; inconclusive = small, poorly fitted or top-dose-only effect, or another doubt; inactive = no such curve, though single readings can be large; an effect the other way counts as inactive or inconclusive. % is set by controls: 0 for no effect and ±100 for the full control effect.
SMILES,VACV mCherry inh,Giardia FBPA inh,VACV Venus inh,FMDV antiviral,HCMV inh,HCV inh
Cc1cc(C)nc(SCc2ccc(C(=O)NNC(=O)Nc3cccc(Cl)c3)cc2)n1,14µM*,0%,11µM*,8%,-31,25µM*
CN(CCCN1c2ccccc2CCc2ccccc21)CC(=O)c1ccc(Cl)cc1,.,-4%,.,4%,.,.
Cc1nn(-c2ccccn2)c2nc(-c3cccs3)cc(C(=O)NCc3ccco3)c12,i[1.46 µM],10%,-27%,0%,-37,35µM*
C[C@H](CO)N1C[C@H](C)[C@H](CN(C)C(=O)Nc2cccc(C(F)(F)F)c2)OCc2cnnn2CCCC1=O,-12%,.,-18%,-20%,-29,.
COC(=O)C(c1ccccc1)(c1cn(C)c2ccccc12)C(Nc1ccccc1)c1ccc(C)cc1 (centres undefined),.,.,.,.,-11,.
CCOC(CNC(=O)CN1C(=O)COc2ccc(S(=O)(=O)N3CCOCC3)cc21)OCC,.,.,.,0%,+,14%
COc1ccc(-c2csc(Nc3ccccn3)n2)cc1OC,-27%,-10%,-26%,-2%,21,8.9µM*
CCCS(=O)(=O)NCCc1csc2nc(-c3ccc(C)cc3)nn12,-6%,.,-4%,-18%,69,.
Cc1ccc(C)c2[nH]c(=O)c(CCNC(=O)CCc3ccccc3)cc12,-1%,-2%,-7%,-2%,-76*,0%
CN(C)c1ccnc2sc(C(=O)c3ccc(Br)cc3)c(N)c12,i,-5%,-14%,37%,-22,5%
CC(C)CN(C(=O)Cn1ccccc1=O)C1CCS(=O)(=O)C1 (centres undefined),.,.,.,-17%,13,1%
COc1cc(NC(=O)CN(C)CCOc2ccccc2)c(C)cc1[N+](=O)[O-],.,3%,.,?,?,-27%
COc1cc(/C=C/c2ccc3cccc(O)c3n2)cc(Br)c1OC,?,14%,-3%,-27%,?,11µM*
O=C(Nc1ccccc1N1CCN(C(=O)c2ccccc2)CC1)c1ccc(Cl)cc1,-13%,-5%,-16%,-23%,3,?
c1cc2c(cc1NC1=NCCO1)CCCC2,?,.,4µM*,-6%,-35,?
CC(OC(=O)c1cc2sccc2n1C)C(=O)NCc1cccs1 (centres undefined),-30%,1%,-24%,.,?,?
Cc1ccccc1-c1noc(-c2ccc(N3CCN(C)CC3)c([N+](=O)[O-])c2)n1,-8%,.,-7%,?,-75*,.
CC(=O)N1CCc2c(sc(NC(=O)C3COc4ccccc4O3)c2C(N)=O)C1 (centres undefined),-24%,.,-23%,8%,37,?
C=CCSc1nsc(NC(=O)Nc2ccc(F)cc2)n1,-25%,?,?,-28%,-103*,22µM*
COC(=O)[C@@H]1[C@@H](CO)[C@@H]2Cn3c(cccc3=O)[C@@H]2N1C(=O)c1cnccn1,.,.,.,.,23,.
CN(C)c1ccc(Nc2ncnc3sc4c(c23)CCCC4)cc1,?,.,-12%,?,-90*,.
CC(=NNc1nc2ccccc2o1)c1cc2ccccc2cn1,?,.,0.71µM*,-20%,-99*,?
COc1cc2c(c(OC)c1)C(c1cccc(F)c1F)CC(=O)N2 (centres undefined),-1%,.,3%,-16%,-34,.
CN(C)S(=O)(=O)c1cccc(NC(=O)c2ccc3c(c2)OCCO3)c1,-3%,.,-19%,-7%,-3,?
CN(C)CCCNc1cc(-c2ccccc2)nc2cc(-c3cccc(F)c3)nn12,.,10%,.,-20%,33,?
SMILES,VACV mCherry inh,Giardia FBPA inh,VACV Venus inh,FMDV antiviral,HCMV inh,HCV inh
CCCCCCCNC(=O)C1(CC2CC(c3ccc(Cl)cc3)=NO2)CCNCC1 (centres undefined),?,5%,?,-25%,-100*,9%
Cc1ccc(NCc2cccn2-c2nnc(N3CCC(C(=O)NCc4ccc(F)cc4)CC3)s2)cc1,?,.,-27%,-22%,-78*,.
Brc1cccc[n+]1CCCC[n+]1ccccc1Br,i,.,-11%,.,.,.
CC1(C)c2[nH]c3ccccc3c2C[C@@H]2C(=O)N(Cc3ccco3)C(=O)N21,.,.,.,0%,-2,.
Cc1ccccc1CN1[C@@H](C)[C@H](c2ccccc2)Oc2cccc(NCC(C)C)c2S1(=O)=O,.,.,.,.,-33,.
CN(C)CCNc1nc2sc3c(c2c(=O)n1CCc1ccccc1)CCCCC3,.,0%,.,-23%,-99*,?
COc1ccc(C2=NOC(Cn3c(Cc4ccc(Cl)cc4)nc4c3c(=O)n(C)c(=O)n4C)C2)cc1 (centres undefined),-2%,-1%,8%,-20%,-9,1.4µM*
CCCCCc1c(-c2ccc(Cl)cc2)ncn1CCc1ccccc1OC,-19%,.,-12%,-1%,-75*,.
COc1cc(OC)c(-c2nn3c(-c4ccco4)nnc3s2)cc1OC,11µM*,-4%,?,-5%,?,-2%
O=C(CN1CCN(Cc2cccc(C(F)(F)F)c2)CC1)NCC(=O)Nc1ccc(F)c(F)c1F,-17%,.,-25%,?,-9,1%
COCCn1c(=O)[nH]c(=O)c2c1nc(-c1ccc(-c3ccc(Cl)cc3[N+](=O)[O-])o1)n2Cc1ccccc1,?,?,?,?,181,10µM*
COc1cc(/C=C2\C(=O)N(c3ccc(NC(C)=O)cc3)N=C2c2ccccc2)ccc1O,.,-3%,.,?,20,5%
COc1cc(NS(C)(=O)=O)ccc1Cc1c2ccccc2nc2ccccc12,1.3µM*,-8%,?,8%,.,.
NC(=O)c1oc2ccccc2c1NC(=O)c1ccc([N+](=O)[O-])o1,?,1%,?,-7%,-102*,?
Cc1nc(NCc2ccccc2)c2nc(-c3ccccc3)n(CC(C)(C)CN(C)C)c2n1,.,5%,.,.,.,.
Cc1[nH]n(-c2ccccc2)c(=O)c1C(=O)Nc1ccccc1,-12%,-10%,-4%,17%,-15,1%
CCCCC(=O)/C=C/n1c(=S)oc2ccccc21,-13%,1%,-13%,?,-101*,?
COc1ccc(-c2coc3c(C(=O)Nc4ccc(OC)nc4)cccc23)c(C)c1,i,.,-20%,?,-32,.
